# ChEMBL document CHEMBL2218924, “A broad activity screen in support of a chemogenomic map for kinase signalling research and drug discovery” (Biochem J, 2013)
# Experiments:
# [1] = target: ALK tyrosine kinase receptor (Homo sapiens) (UniProt Q9UM73); conditions: at 10 µM
# [2] = target: T1, Activin receptor type-1B (Homo sapiens) (UniProt P36896); conditions: at 1 µM
# T1 sequence (whole entry): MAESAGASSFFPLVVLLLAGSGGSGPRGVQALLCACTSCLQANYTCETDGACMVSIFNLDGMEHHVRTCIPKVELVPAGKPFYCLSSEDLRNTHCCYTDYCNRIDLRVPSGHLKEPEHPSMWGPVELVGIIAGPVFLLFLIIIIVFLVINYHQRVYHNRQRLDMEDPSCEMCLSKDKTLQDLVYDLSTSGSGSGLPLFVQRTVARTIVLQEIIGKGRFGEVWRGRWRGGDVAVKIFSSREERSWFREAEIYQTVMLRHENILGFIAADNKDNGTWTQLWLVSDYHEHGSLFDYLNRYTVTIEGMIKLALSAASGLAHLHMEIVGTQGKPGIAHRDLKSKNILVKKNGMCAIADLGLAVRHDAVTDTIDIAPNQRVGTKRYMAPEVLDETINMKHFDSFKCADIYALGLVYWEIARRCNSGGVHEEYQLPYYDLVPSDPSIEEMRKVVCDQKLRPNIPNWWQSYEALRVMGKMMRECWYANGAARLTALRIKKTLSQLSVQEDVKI
# [3] = target: T1, Activin receptor type-1B (Homo sapiens); conditions: at 10 µM
# [4] = target: T2, AMP-activated protein kinase (AMPK) alpha-1/beta-1/gamma-1 (Homo sapiens) (UniProt P54619+Q9Y478+Q13131); conditions: at 1 µM
# T2 sequence (P54619 whole entry): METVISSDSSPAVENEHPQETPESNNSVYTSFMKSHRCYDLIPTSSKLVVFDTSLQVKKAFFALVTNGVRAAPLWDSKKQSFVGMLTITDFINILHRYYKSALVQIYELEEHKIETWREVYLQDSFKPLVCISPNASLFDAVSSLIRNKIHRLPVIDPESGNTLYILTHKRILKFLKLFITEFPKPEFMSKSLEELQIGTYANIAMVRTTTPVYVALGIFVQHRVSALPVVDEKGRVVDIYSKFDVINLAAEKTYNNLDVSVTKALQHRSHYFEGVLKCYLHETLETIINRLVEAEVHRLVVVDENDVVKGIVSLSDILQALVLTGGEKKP
# T2 sequence (Q13131 whole entry partner): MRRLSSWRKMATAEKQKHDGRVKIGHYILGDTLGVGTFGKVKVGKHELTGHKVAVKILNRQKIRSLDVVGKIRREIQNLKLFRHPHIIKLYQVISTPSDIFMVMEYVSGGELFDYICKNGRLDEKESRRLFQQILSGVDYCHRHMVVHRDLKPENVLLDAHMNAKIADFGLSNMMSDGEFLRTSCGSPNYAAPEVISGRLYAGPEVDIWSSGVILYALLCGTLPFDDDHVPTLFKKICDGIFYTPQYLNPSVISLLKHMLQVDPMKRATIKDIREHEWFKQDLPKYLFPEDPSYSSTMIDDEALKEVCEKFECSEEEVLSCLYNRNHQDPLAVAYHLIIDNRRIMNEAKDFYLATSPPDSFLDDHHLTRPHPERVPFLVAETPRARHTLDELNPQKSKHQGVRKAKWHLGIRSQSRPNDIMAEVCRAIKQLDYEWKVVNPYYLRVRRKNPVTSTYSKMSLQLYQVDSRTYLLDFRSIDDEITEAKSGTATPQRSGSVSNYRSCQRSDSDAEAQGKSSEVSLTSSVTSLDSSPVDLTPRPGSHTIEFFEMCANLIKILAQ
# T2 sequence (Q9Y478 2-270 partner limits assumed): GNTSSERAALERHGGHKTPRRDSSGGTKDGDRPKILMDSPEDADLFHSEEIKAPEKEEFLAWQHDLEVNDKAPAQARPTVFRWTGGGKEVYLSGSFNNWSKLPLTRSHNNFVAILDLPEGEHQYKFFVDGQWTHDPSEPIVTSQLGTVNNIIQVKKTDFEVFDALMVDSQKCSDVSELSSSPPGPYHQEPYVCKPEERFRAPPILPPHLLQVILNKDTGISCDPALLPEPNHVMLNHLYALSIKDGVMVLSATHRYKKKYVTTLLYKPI
# [5] = target: T2, AMP-activated protein kinase (AMPK) alpha-1/beta-1/gamma-1 (Homo sapiens); conditions: at 10 µM
# [6] = target: T3, AMP-activated protein kinase, AMPK (Homo sapiens) (UniProt P54646+O43741+P54619+Q9UGJ0+Q9Y478+Q13131+Q9UGI9); conditions: at 1 µM
# [7] = target: T3, AMP-activated protein kinase, AMPK (Homo sapiens); conditions: at 10 µM
# [8] = target: T4, NUAK family SNF1-like kinase 1 (Homo sapiens) (UniProt O60285); conditions: at 1 µM
# T4 sequence (whole entry): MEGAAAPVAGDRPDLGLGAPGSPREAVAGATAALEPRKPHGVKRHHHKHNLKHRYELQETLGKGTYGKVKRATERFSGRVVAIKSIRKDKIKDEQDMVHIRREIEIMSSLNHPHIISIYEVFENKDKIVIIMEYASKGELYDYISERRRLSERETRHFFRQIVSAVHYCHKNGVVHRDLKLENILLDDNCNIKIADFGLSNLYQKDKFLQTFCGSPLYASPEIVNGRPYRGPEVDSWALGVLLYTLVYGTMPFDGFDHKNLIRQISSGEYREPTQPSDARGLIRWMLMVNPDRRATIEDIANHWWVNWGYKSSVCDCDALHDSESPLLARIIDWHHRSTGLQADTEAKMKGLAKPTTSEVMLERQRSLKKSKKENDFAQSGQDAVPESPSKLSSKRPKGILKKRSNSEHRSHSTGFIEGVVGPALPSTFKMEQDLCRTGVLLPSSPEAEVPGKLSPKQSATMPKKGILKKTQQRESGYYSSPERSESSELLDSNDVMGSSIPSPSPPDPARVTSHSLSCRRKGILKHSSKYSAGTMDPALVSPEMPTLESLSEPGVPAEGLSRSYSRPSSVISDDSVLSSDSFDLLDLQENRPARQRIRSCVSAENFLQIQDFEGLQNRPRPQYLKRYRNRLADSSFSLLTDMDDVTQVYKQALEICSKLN
# [9] = target: T4, NUAK family SNF1-like kinase 1 (Homo sapiens); conditions: at 10 µM
# [10] = target: T5, Mitogen-activated protein kinase kinase kinase 5 (Homo sapiens) (UniProt Q99683); conditions: at 1 µM
# T5 sequence (whole entry): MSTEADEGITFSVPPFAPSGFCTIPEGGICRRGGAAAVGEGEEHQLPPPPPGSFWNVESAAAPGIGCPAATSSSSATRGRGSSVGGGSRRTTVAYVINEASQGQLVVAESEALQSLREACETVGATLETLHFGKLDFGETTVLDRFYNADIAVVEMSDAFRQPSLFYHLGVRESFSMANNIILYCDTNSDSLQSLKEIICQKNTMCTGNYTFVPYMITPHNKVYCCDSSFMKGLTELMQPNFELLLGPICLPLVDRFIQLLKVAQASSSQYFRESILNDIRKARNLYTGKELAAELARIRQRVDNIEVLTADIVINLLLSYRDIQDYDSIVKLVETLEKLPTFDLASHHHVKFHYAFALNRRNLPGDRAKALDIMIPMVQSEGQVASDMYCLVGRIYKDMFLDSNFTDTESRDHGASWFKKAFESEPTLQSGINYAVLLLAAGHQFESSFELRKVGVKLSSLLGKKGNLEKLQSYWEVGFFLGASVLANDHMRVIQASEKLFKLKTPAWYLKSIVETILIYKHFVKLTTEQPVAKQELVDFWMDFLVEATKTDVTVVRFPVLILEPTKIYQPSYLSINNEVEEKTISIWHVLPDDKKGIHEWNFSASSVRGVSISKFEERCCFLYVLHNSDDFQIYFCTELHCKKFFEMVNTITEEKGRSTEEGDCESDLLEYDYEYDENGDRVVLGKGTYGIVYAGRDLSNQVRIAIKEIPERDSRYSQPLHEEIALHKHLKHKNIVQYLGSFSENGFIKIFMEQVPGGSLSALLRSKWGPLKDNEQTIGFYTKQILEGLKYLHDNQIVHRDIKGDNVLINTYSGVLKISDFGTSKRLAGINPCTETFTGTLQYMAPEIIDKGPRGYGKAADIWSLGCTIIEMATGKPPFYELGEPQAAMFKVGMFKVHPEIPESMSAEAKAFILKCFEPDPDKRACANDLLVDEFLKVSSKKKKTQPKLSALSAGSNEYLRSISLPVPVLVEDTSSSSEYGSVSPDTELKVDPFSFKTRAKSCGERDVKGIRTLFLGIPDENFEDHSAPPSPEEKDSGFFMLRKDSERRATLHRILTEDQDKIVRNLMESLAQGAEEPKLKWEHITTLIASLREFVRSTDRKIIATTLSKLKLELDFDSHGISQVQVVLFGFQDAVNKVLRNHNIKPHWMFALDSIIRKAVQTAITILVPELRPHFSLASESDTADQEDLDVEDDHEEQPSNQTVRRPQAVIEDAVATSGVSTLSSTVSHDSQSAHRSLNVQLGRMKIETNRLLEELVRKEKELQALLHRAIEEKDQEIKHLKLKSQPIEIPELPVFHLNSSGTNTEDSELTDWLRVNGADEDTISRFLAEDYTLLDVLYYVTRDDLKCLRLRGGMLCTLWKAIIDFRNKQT
# Sequence of ALK tyrosine kinase receptor (Homo sapiens) (Q9UM73 19-1620 limits assumed): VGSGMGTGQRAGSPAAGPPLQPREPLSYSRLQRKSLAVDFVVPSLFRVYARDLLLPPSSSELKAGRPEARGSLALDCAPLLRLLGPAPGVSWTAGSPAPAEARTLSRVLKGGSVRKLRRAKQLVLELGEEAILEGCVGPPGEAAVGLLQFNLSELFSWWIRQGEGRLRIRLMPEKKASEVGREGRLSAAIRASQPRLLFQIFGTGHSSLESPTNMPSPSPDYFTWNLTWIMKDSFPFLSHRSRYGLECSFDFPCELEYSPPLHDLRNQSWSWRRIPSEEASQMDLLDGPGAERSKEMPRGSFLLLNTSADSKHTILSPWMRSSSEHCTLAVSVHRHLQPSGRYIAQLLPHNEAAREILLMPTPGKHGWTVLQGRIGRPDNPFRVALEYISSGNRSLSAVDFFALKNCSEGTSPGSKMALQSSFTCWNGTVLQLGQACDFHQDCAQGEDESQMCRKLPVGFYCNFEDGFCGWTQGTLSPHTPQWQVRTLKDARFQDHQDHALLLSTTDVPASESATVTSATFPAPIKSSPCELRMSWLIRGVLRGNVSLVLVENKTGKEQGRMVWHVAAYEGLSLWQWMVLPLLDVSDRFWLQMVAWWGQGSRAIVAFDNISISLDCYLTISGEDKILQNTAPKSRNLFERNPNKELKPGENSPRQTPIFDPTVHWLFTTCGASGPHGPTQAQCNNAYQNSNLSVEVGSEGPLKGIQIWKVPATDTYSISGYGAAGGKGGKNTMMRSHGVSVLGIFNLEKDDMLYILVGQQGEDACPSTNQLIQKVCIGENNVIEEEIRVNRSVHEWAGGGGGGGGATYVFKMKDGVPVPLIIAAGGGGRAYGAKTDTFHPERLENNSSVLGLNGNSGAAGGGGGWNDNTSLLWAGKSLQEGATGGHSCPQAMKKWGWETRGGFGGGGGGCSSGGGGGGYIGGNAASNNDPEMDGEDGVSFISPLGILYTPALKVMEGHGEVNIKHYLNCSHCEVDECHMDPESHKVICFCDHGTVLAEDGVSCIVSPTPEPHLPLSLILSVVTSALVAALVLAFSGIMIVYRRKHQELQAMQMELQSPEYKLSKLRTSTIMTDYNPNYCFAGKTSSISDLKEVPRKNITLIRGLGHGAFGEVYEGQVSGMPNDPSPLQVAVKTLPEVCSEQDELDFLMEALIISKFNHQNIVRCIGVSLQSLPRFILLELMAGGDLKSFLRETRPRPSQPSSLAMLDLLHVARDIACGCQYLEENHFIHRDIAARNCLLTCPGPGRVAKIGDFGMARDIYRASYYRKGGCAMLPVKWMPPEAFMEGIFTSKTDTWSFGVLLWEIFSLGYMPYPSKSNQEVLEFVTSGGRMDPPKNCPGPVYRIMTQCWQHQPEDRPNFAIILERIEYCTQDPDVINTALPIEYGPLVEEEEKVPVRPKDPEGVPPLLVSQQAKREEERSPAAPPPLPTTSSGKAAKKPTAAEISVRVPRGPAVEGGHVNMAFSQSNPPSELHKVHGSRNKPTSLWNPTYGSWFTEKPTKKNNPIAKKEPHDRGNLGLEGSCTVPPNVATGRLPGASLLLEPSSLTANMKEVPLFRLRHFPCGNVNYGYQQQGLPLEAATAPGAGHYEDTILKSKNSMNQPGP
SMILES,residual activity [1],residual activity [2],residual activity [3],residual activity [4],residual activity [5],residual activity [6],residual activity [7],residual activity [8],residual activity [9],residual activity [10]
COc1ccc(CNc2nc(N(CCO)CCO)nc3c2ncn3C(C)C)cc1,61%,97%,118%,97%,80%,86%,88%,107%,77%,95%
Nc1nc(Nc2ccc(S(N)(=O)=O)cc2)nn1C(=S)Nc1c(F)cccc1F,1%,7%,-4%,-2%,-1%,-3%,0%,1%,0%,1%
NC(=O)c1ccc2[nH]c(-c3ccc(Oc4ccc(Cl)cc4)cc3)nc2c1,87%,111%,97%,72%,32%,71%,40%,98%,85%,80%
Cc1cc(Nc2nc(-c3ccccc3)nc3ccccc23)n[nH]1,15%,96%,76%,15%,3%,5%,3%,3%,-1%,94%
Cn1cnc2cc3c(Nc4cccc(Br)c4)ncnc3cc21,59%,123%,82%,90%,69%,102%,65%,99%,80%,113%
O=Nc1c(-c2c(O)[nH]c3ccccc23)[nH]c2ccccc12,18%,104%,72%,2%,0%,1%,3%,4%,7%,52%
c1ccc2c(-c3ccncc3)c[nH]c2c1,105%,,110%,93%,82%,,85%,97%,84%,93%
COc1ccc(OC)c2c(=S)c3ccccc3[nH]c12,76%,90%,117%,90%,81%,,87%,103%,84%,96%
COc1cc2ncnc(Nc3ccc(NC(=O)c4ccccc4)cc3)c2cc1OC,57%,,105%,,90%,,88%,,86%,103%
O=C1Nc2ccc(Br)cc2/C1=C\c1cc2c([nH]1)CCCC2,112%,112%,101%,76%,60%,,,70%,74%,
O=c1c2ccccc2[nH]c(=S)n1CCN1CCC(=C(c2ccc(F)cc2)c2ccc(F)cc2)CC1,73%,149%,111%,101%,84%,97%,74%,90%,120%,106%
Cc1cc2ncc(-c3ccccc3)nc2cc1C,60%,,,105%,74%,,,92%,94%,78%
Cc1cncc2cccc(S(=O)(=O)N3CCCN(C(=O)CN)C[C@H]3C)c12,,137%,86%,98%,66%,97%,45%,95%,71%,98%
Cc1cccc(-c2[nH]c(C(C)(C)C)nc2-c2ccc3c(c2)OCO3)n1,102%,1%,-6%,102%,83%,106%,78%,102%,88%,83%
COc1cc2ncnc(Nc3ccc(Oc4ccccc4)cc3)c2cc1OC,72%,121%,112%,86%,140%,94%,144%,104%,79%,84%
O=C1c2ccccc2-[n+]2ccc3c([nH]c4ccccc43)c21,83%,110%,114%,95%,94%,101%,93%,97%,83%,89%
Cn1cc(/C=C2\C(=O)Nc3ccc(S(N)(=O)=O)cc32)c2ccccc21,31%,118%,104%,9%,4%,9%,4%,18%,11%,29%
Oc1n[nH]c2nnc(-c3c(-c4ccccc4)nn4ccccc34)cc12,89%,,115%,86%,82%,97%,90%,100%,45%,111%
